{"source": "the antibiotic and cytotoxicity screens of Wong et al. (2023)", "note": "The whole screen tested about 39,000 compounds, of which about 3,300 (8.5%) were called active. The list comes from a sample in which actives are over-represented; it also holds similar structures and randomly drawn compounds.", "data": [{"system": "HepG2", "test": "cytotoxicity call (relative viability < 0.9)", "conditions": "10 µM", "values": [{"smiles": "Oc1cc(O)cc(O)c1", "cytotoxicity call": "inactive"}, {"smiles": "Oc1c(Cl)cc(Cl)cc1Sc1cc(Cl)cc(Cl)c1O", "cytotoxicity call": "active"}, {"smiles": "O=C(O)c1ccc(/C2=C3\\C=CC(=N3)/C(c3ccc(C(=O)O)cc3)=c3/cc/c4[n]3[Mn+][n]3c2ccc3/C(c2ccc(C(=O)O)cc2)=C2/C=CC(=N2)\\C=4c2ccc(C(=O)O)cc2)cc1", "cytotoxicity call": "inactive"}, {"smiles": "Cc1cc(C(=O)Nc2cccc3c2O[C@H](CN(C)S(=O)(=O)c2c(C)noc2C)[C@H](C)CN([C@H](C)CO)C3=O)n(C)n1", "cytotoxicity call": "inactive"}, {"smiles": "O=C(O)C[C@@H]1CC[C@@H]2[C@H](COC[C@H](O)CN2S(=O)(=O)c2ccc(F)cc2)O1", "cytotoxicity call": "inactive"}, {"smiles": "O=C(Nc1cccc2cccnc12)[C@@H]1[C@H](c2ccc3ccccc3c2)CC(=O)N1C(=O)OCc1ccccc1", "cytotoxicity call": "inactive"}, {"smiles": "CC(C)C[C@H](N)C(=O)N[C@@H](C)C(=O)O", "cytotoxicity call": "active"}, {"smiles": "C/C=C/c1ccc2c(c1)O[C@@H](CN(C)C(=O)c1ccc3c(c1)OCO3)[C@H](C)CN([C@H](C)CO)S2(=O)=O", "cytotoxicity call": "inactive"}, {"smiles": "C[C@@H]1CN([C@@H](C)CO)C(=O)c2cc(NC(=O)CCCN(C)C)ccc2O[C@H]1CN(C)Cc1ccccc1", "cytotoxicity call": "inactive"}, {"smiles": "O=C1C(=Cc2cccs2)CCCC1=Cc1cccs1", "cytotoxicity call": "inactive"}, {"smiles": "C[C@H](CO)N1C[C@H](C)[C@@H](CN(C)CC2CCCCC2)Oc2ccc(NC(=O)CCCCCC(=O)Nc3ccccc3N)cc2C1=O", "cytotoxicity call": "active"}, {"smiles": "COCC(=O)Nc1ccc2c(c1)[C@@H]1C[C@@H](CC(=O)N3CCOCC3)O[C@@H](CO)[C@@H]1O2", "cytotoxicity call": "inactive"}, {"smiles": "COc1ccc(-c2ccccn2)cc1", "cytotoxicity call": "inactive"}, {"smiles": "C[C@@H]1CN([C@H](C)CO)C(=O)c2cc(NC(=O)NC3CCCCC3)ccc2O[C@@H](C)CCCCO[C@@H]1CN(C)Cc1ccccc1", "cytotoxicity call": "inactive"}, {"smiles": "CNCc1ccccc1.Cl", "cytotoxicity call": "inactive"}, {"smiles": "C[C@@H]1CCCCO[C@@H](CN(C)CC2CC2)[C@H](C)CN([C@@H](C)CO)C(=O)c2cc(NS(=O)(=O)c3ccc(Cl)cc3)ccc2O1", "cytotoxicity call": "inactive"}, {"smiles": "C[C@H]1CN([C@@H](C)CO)C(=O)c2cc(NC(=O)Cn3cnnn3)ccc2O[C@H]1CN(C)Cc1ccccc1", "cytotoxicity call": "inactive"}, {"smiles": "COCC(=O)Nc1ccc2c(c1)OC[C@@H](C)N(C(=O)c1ccccc1F)C[C@@H](C)[C@H](OC)CN(C)C2=O", "cytotoxicity call": "inactive"}, {"smiles": "C[C@@H]1CN([C@@H](C)CO)C(=O)c2cc(NC(=O)Nc3ccccc3)ccc2O[C@@H]1CN(C)C(=O)Nc1ccc(C(F)(F)F)cc1", "cytotoxicity call": "inactive"}, {"smiles": "O=C(O)CC[C@H]1CCCCN1", "cytotoxicity call": "inactive"}, {"smiles": "COc1ccc(S(=O)(=O)N2C[C@@H](O)COC[C@H]3O[C@@H](CC(=O)NCCN4CCCCC4)CC[C@@H]32)cc1", "cytotoxicity call": "inactive"}, {"smiles": "CN(C)CCC=C1c2ccccc2C=Cc2ccccc21.Cl", "cytotoxicity call": "active"}, {"smiles": "C[C@@H]1CN([C@H](C)CO)C(=O)c2cc(NC(=O)Nc3ccc(C(F)(F)F)cc3)ccc2O[C@H]1CN(C)Cc1ccc2c(c1)OCO2", "cytotoxicity call": "inactive"}, {"smiles": "CO/N=C1\\CN(c2nc3c(cc2F)c(=O)c(C(=O)O)cn3C2CC2)C[C@@H]1CN", "cytotoxicity call": "inactive"}, {"smiles": "COc1ccc(NC(=O)Nc2ccc3c(c2)C(=O)N([C@H](C)CO)C[C@@H](C)[C@@H](CN(C)C(=O)Nc2cccc4ccccc24)O3)cc1", "cytotoxicity call": "inactive"}, {"smiles": "C[C@@H]1CN([C@H](C)CO)C(=O)CCCn2cc(nn2)CO[C@@H]1CN(C)S(=O)(=O)c1ccc2c(c1)OCCCO2", "cytotoxicity call": "inactive"}, {"smiles": "C[C@@H]1CCCCO[C@@H](CN(C)Cc2ccc3c(c2)OCO3)[C@@H](C)CN([C@@H](C)CO)C(=O)c2cc(NC(=O)Nc3ccc(F)cc3)ccc2O1", "cytotoxicity call": "inactive"}, {"smiles": "COc1ccc(CN(C)C[C@@H]2OCCCC[C@H](C)Oc3ccc(NS(=O)(=O)c4ccc(F)cc4)cc3C(=O)N([C@H](C)CO)C[C@@H]2C)cc1", "cytotoxicity call": "active"}, {"smiles": "Cc1cc(C)c2c(c1)NC(=O)C[C@H]2c1cccc(Cl)c1Cl", "cytotoxicity call": "active"}, {"smiles": "COc1ccc([C@@H]([C@H](Cc2ccccc2)OC(C)=O)N2C[C@H]3[C@H]([C@@H](OC(C)=O)c4ccccc4)ON(C)[C@H]3[C@@H]2Cc2ccccc2)cc1", "cytotoxicity call": "active"}, {"smiles": "C[C@@H]1CCCCO[C@H](CN(C)Cc2ccccc2)[C@H](C)CN([C@H](C)CO)C(=O)c2cc(NC(=O)Nc3ccccc3)ccc2O1", "cytotoxicity call": "inactive"}, {"smiles": "C[C@H](CO)N1C[C@H](C)[C@@H](CN(C)C(=O)Nc2ccc3c(c2)OCO3)Oc2ccc(NC(=O)Cn3cnnn3)cc2C1=O", "cytotoxicity call": "inactive"}, {"smiles": "O=C(CCc1cn(CC(=O)N2CCC3(CC2)C(=O)NCN3c2ccccc2)nn1)NO", "cytotoxicity call": "active"}, {"smiles": "Cc1ccc(S(=O)(=O)Nc2ccc3c(c2)C(=O)N([C@H](C)CO)C[C@@H](C)[C@@H](CN(C)C(=O)C2CCCCC2)OCCCC[C@@H](C)O3)cc1", "cytotoxicity call": "inactive"}, {"smiles": "C[C@H](CO)N1C[C@H](C)[C@@H](CN(C)Cc2ccc(-c3ccccc3)cc2)Oc2ccc(NC(=O)Nc3ccc(C(F)(F)F)cc3)cc2CC1=O", "cytotoxicity call": "active"}, {"smiles": "Cc1noc(C)c1S(=O)(=O)Nc1cccc2c1O[C@H](CN(C)S(=O)(=O)c1ccc(F)cc1)[C@@H](C)CN([C@H](C)CO)C2=O", "cytotoxicity call": "inactive"}, {"smiles": "Cc1cc(O)cc2c1O[C@](C)(CCC[C@H](C)CCC[C@H](C)CCCC(C)C)CC2", "cytotoxicity call": "inactive"}, {"smiles": "COc1ccc(S(=O)(=O)Nc2ccc3c(c2)C(=O)N([C@@H](C)CO)C[C@H](C)[C@@H](CN(C)Cc2ccccc2)OCCCC[C@H](C)O3)cc1", "cytotoxicity call": "inactive"}, {"smiles": "C[C@@H]1CCCCO[C@@H](CN(C)C(=O)c2ccncc2)[C@H](C)CN([C@H](C)CO)C(=O)c2cc(NC(=O)NC3CCCCC3)ccc2O1", "cytotoxicity call": "inactive"}, {"smiles": "CC(C)C[C@@H](NC(=O)CCN)C(=O)O", "cytotoxicity call": "active"}, {"smiles": "CCOc1ccccc1C(N)=O", "cytotoxicity call": "inactive"}]}]}
